In all, about 96,000 compounds went through this assay and about 19,000 (20%) were called active. These entries were drawn from the full list. A number with no mark means an inactive call.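 The calls were made as follows: active = blocking of liver enzyme CYP2C9 beyond about 50% at 5 µM (limit read from the data); inactive = the rest.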
Biological target: Cytochrome P450 2C9 (Homo sapiens) (UniProt P11712)
Assay: blockers of cytochrome P450 2C9 activity – biochemical, luminescence, ADME assay, primary screen (AID 777)
Conditions: CYP2C9 Supersomes, luciferin-H conversion, at 5 µM, stronger effect = higher value

Sequence of Cytochrome P450 2C9 (Homo sapiens) (P11712 whole entry, looked up): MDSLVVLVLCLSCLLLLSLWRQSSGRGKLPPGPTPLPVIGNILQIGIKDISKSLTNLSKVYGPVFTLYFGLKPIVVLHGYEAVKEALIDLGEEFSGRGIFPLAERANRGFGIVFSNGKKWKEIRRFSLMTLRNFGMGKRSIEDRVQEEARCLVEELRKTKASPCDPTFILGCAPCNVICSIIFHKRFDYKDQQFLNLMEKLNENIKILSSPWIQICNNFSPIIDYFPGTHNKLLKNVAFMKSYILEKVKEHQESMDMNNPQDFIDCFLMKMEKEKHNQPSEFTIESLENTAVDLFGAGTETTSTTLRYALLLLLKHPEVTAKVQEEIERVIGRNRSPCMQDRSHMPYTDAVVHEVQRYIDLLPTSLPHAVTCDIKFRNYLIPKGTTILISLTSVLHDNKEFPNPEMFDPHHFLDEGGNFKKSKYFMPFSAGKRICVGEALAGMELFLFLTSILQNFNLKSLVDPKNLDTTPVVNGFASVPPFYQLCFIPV

| Compound | inhibition |
| --- | --- |
| CCOc1ccccc1NC(=O)Nc1cc(OC)ccc1OC | 4.9% |
| COc1ccc(C(=O)Nc2ccccc2C(=O)N/N=C/c2ccccc2OC)cc1 | -11.9% |
| Cc1[nH]c2ccccc2c1C(=O)CSCC(=O)O | -30.3% |
| O=C(CC1OC(=O)c2ccccc21)NC1CCCCC1 (stereo unspecified) | -99.1% |
| Cn1c(=O)c2c(n(Cc3ccccc3)c1=O)NC(=O)C2CC(=O)N1CCc2ccccc2C1 (stereo unspecified) | -4.4% |
| Cc1noc(NS(=O)(=O)c2ccc(NC(=O)C34CCC(CC3)C4)cc2)c1C | 0.8% |
| CC(C)OC(=O)C(C#N)c1nc2ccccc2nc1N1CCN(Cc2ccc3c(c2)OCO3)CC1 (stereo unspecified) | 16.9% |
| Cc1nc(SC(C)C)[nH]c(=O)c1Cc1ccccc1 | 26% |
| COc1ccc(-c2nnn(CC(=O)N(CCO)C(C(=O)NC3CCCC3)c3ccc(F)cc3)n2)cc1 (stereo unspecified) | -3.9% |
| Cc1ccccc1-c1nnc(SCC(=O)NCc2ccc3c(c2)OCO3)n1C | 88.6% (active) |
| O=C(CN(Cc1ccccc1)C(=O)c1ccc2c(c1)OCCO2)NCc1ccc2c(c1)OCO2 | 50.2% (active) |
| Cc1ccc(CNC(=O)C2CC(=O)N(C3CCCCCCC3)C2)cc1 (stereo unspecified) | -1.3% |
| CC(=O)c1c(C)c[nH]c1C | -23.3% |
| Cc1ccc(S(=O)(=O)N(c2cccc(C)c2)C2CCS(=O)(=O)C2)cc1 (stereo unspecified) | 7.2% |
| Cc1nc2nc(CSc3nc4ccccc4s3)cc(=O)n2[nH]1 | 60.1% (active) |
| CCOC(=O)c1sc(NC(=O)CSc2nc(C)cc(C(F)(F)F)n2)c(C#N)c1C | 24.8% |
| Cc1noc(C)c1CSCC(=O)Nc1nc2ccc(Oc3ccccc3)cc2s1 | 44.1% |
| COc1ccc(C(=O)Nc2nncs2)c(OC)c1 | -1.4% |
| Cc1cccc(NC(=O)c2ccc3ccccc3n2)n1 | -0.8% |
| O=C(/C=C/Nc1ccccc1)c1cnc(-c2ccccc2)s1 | 12.6% |
| CC(C)C1N=C2c3ccccc3N=C(SCC(=O)c3ccc(O)c(O)c3)N2C1=O (stereo unspecified) | 51.3% (active) |
| CCOCCCNS(=O)(=O)Cc1ccccc1 | -1.6% |
| COc1ccccc1OCCC(=O)OCC(=O)NC(=O)NC(C)(C)C | 2.5% |
| O=C(Nc1ccncc1)c1cc2ccccc2o1 | 86% (active) |

| Compound | inhibition |
| --- | --- |
| COC(=O)Nc1c(C)n(C)n(-c2ccccc2)c1=O | -15.1% |
| CCOC(=O)N1CCC(C(N)=O)CC1 | -7.1% |
| COc1ccccc1CNC(=O)CCCNS(=O)(=O)c1cccc2nsnc12 | -32.2% |
| O=C(NCC1CCC(C(=O)O)CC1)OCc1ccccc1 (stereo unspecified) | -10.5% |
| Cn1c(=NC(=O)c2ccco2)sc2cccc(F)c21 | 1% |
| Cc1ccc(N2CCN(/N=C/c3cccs3)CC2)cc1 | -7% |
| COC(=O)C1=C(C)N=C2SC(C)C(=O)N2C1/C=C/c1ccccc1 (stereo unspecified) | 48.6% |
| Cc1cccc(N2CCN(S(=O)(=O)c3ccc4[nH]c(=O)c(=O)[nH]c4c3)CC2C)c1 (stereo unspecified) | 52.5% (active) |
| COC(=O)Nc1sc2nc(C)cc(C)c2c1-n1cccc1 | 55.1% (active) |
| Cc1ccccc1OC(=O)Cn1c(C(F)(F)F)nc2ccccc21 | 30.1% |
| CC(=O)c1cccc(NC(=O)N2CCCC2C(=O)NCCC(C)C)c1 (stereo unspecified) | 9.2% |
| O=C(c1ccc(Cl)cc1)c1cnc(Nc2ccccc2)s1 | 21.7% |
| c1ccc(CCc2nc(-c3ccncc3)no2)cc1 | 93% (active) |
| CC(=O)CCS(=O)(=O)c1ccc(C)c(C)c1 | -62.6% |
| CCc1nnc(NC(=O)CSc2nnc(-c3ccncc3)n2Cc2ccccc2)s1 | 26.1% |
| Cc1cccc(NC(=O)CN2CCCN(S(=O)(=O)c3ccc(Br)s3)CC2)c1 | 11.6% |
| COc1ccc(NC(=O)C(NC(C)=O)C(=O)NCc2ccccc2Cl)cc1 (stereo unspecified) | 37.2% |
| COc1ccc2c(c1OC)C(=O)c1ccccc1C2=O | 21.6% |
| COc1cc(C2C(C(=O)c3ccc(C)o3)=C(O)C(=O)N2Cc2cccnc2)ccc1O (stereo unspecified) | 19.4% |
| CCCS(=O)(=O)C(=C1Nc2ccccc2N1)S(=O)(=O)CCC | 8.7% |
| O=C(O)COc1nsnc1N1CCOCC1 | -22.9% |
| Cc1nonc1OCCn1nnnc1N | 6.3% |
| COc1ccc(N=Cc2c(O)[nH]c3ccccc23)cc1OC | 2.9% |
| Cc1ccc(O)c(NC(=O)COc2cc(C)ccc2C)c1 | -59.4% |

| Compound | inhibition |
| --- | --- |
| CCOc1ccccc1C(=O)NCCCn1ccnc1 | 65.1% (active) |
| Cc1ccc2nc(/C(C#N)=C\c3ccc(OC(=O)c4cccs4)cc3)[nH]c2c1 | 81.3% (active) |
| C/C(=N\O)C1(C)N(O)C(C)(C)C(c2ccc(Br)cc2)=[N+]1[O-] (stereo unspecified) | -4.6% |
| Cc1nc(-c2ccccc2)sc1C(=O)/C=C/c1ccccc1 | 15.9% |
| COc1ccccc1-c1nc(C#N)c(N2CCC(C(N)=O)CC2)o1 | -9.8% |
| COc1ccccc1N1CCN(C(=O)c2ccc(S(=O)(=O)N3CCCCC3)cc2)CC1 | 45.8% |
| O=C1C=C(c2ccc(Cl)cc2)C(=O)N1Nc1ccccc1 | 45.5% |
| Cc1cccc(C)c1NC1=NC(=S)N(c2ccc(N(C)C)cc2)C1(C)C | -27.7% |
| COc1ccc(C(CNC(=O)c2cccnc2SC)N2CCOCC2)cc1 (stereo unspecified) | 6.9% |
| COc1ccccc1CSc1nc2ccccc2[nH]1 | 43.6% |
| CCOC(=O)N1CCN(C(=O)Cc2ccc(-n3c(=S)[nH]c4ccccc4c3=O)cc2)CC1 | 11.8% |
| CCOC(=O)CN1CC23C=CC(O2)C(C(=O)Nc2ccc(F)cc2)C3C1=O (stereo unspecified) | -21.8% |
| CCC(=O)NC(=Nc1nc2ccccc2s1)NC(=O)CC | -88.9% |
| Cc1ccnc(N2CCN(C(=O)CSc3nc4ccccc4nc3N3CCCCC3)CC2)c1 | 98.5% (active) |
| CCOC(=O)CSc1nnc(CNC(=O)c2ccco2)n1-c1ccc(F)cc1 | -0.1% |
| CCOC(=O)Nc1ccc2c(c1)N(C(=O)CN1CCN3CCCC3C1)c1ccccc1CC2 (stereo unspecified) | 0.1% |
| COc1cccc(/C=N\Nc2nncc(-c3ccccc3)n2)c1 | 5.6% |
| S=C(NCCC1=CCCCC1)Nc1ccccc1 | 14.4% |
| O=C1c2ccccc2C(=O)N1CCC(c1ccccc1)c1ccco1 (stereo unspecified) | 40.2% |
| O=C(Cn1c(=O)sc2ccccc21)Nc1ccc2c(c1)OCCO2 | 7% |
| O=C1N=C(N2CCOCC2)S/C1=C\C=C/c1ccccc1 | -28.7% |
| CCOC(=O)C(=O)Nc1nc(-c2ccccc2)c(CC)s1 | 2.4% |
| Cc1nnc(SCc2nc3ccccc3nc2C)s1 | -5.7% |
| Cc1ccc(S(=O)(=O)NCc2csc(C)n2)c(C)c1 | 9.2% |

| Compound | inhibition |
| --- | --- |
| O=C(NCCc1ccccc1)c1ccc(NC2=NC3CS(=O)(=O)CC3S2)cc1 (stereo unspecified) | 0.2% |
| CN(C)c1cc[n+](Cc2ccccc2)cc1 | 2.2% |
| CCN(CC)P(=O)(C(NC(=O)OC)C(F)(F)C(F)(F)C(F)(F)C(F)F)N(CC)CC (stereo unspecified) | 21% |
| COc1cccc(-n2c(Cc3cc(=O)[nH]c(=O)[nH]3)nnc2SCC(=O)Nc2ccccc2)c1 | -48.2% |
| Cc1ccc(S(=O)(=O)N2CCC(C(=O)NCC3CCCO3)CC2)cc1 (stereo unspecified) | -9.7% |
| CCCCCN1CC(O)=C(c2nc(-c3ccc(Cl)cc3)cs2)C1=N | 62.1% (active) |
| CC(C)CCNC(=O)Cn1c(=O)oc2cc(S(=O)(=O)N3CC(C)CC(C)C3)ccc21 (stereo unspecified) | 51.3% (active) |
| C=CCNC(=O)CSc1nc2sc(C)c(C)c2c(=O)[nH]1 | 58.1% (active) |
| COc1cccc2c1OCC(C(=O)NCc1ccc(Cl)cc1Cl)=C2 | -17.7% |
| COc1ccc(NC(=O)/C(Cl)=C(/Cl)S(=O)Cc2ccc(C)cc2)cn1 (stereo unspecified) | 52.9% (active) |
| Fc1ccccc1CCNc1nnnn1-c1ccccc1 | 31.4% |
| COc1ccc(S(=O)(=O)Nc2ccc(F)cc2)c(C)c1C | 66.9% (active) |
| CC(C)C(c1nnnn1CCc1ccccc1)N1CCN(C(=O)c2ccco2)CC1 (stereo unspecified) | 27.7% |
| O=C(CCCN1C(=O)c2cccc3cccc(c23)C1=O)N1CCN(Cc2ccc3c(c2)OCO3)CC1 | -138% |
| Cc1ccc(S(=O)(=O)N2C3C=CC(C3)C2C(=O)O)cc1 (stereo unspecified) | -4.8% |
| Cc1ccc(OCc2nnc(NC(=O)OCC(C)C)s2)cc1 | 20.2% |
| O=C(COC(=O)c1ccc2c(c1)OCCO2)NCc1ccccc1 | -9.3% |
| COc1ccccc1-n1nnnc1S(=O)(=O)Cc1ccc(Cl)cc1 | 45.6% |
| O=C(c1cccs1)N1CCCC(c2nc(-c3ccc(F)cc3)no2)C1 (stereo unspecified) | 76.9% (active) |
| C[N+](C)(C)CCNC(=O)c1c(O)c2c([nH]c1=O)CCCC2 | 6.6% |
| CCOc1ccccc1Oc1cn[nH]c1-c1ccc(OC)cc1O | 98.2% (active) |
| O=C(CSCc1ccc([N+](=O)[O-])cc1)NCCSCc1ccccc1 | 44.2% |
| O=C(O)C1CCN(S(=O)(=O)N2CCOCC2)CC1 | 3.6% |
| COc1ccc(C2C(C#N)=C(/N=C/N3CCOCC3)OC3=C2C(=O)CC(C)(C)C3)cc1OC (stereo unspecified) | 69% (active) |

— PubChem BioAssay AID777 (Sanford-Burnham Center for Chemical Genomics, 2007)
